# Results published in PubChem BioAssay (Tox21).
# Several values for one entry are separate records, joined by “and”; a condition that tells them apart may be missing. Equal values may be shown once. A number with no mark means an inactive call. Inconclusive results are not listed. A call without a number means that no potency is given here. Activity calls are given as the source filed them. Unless noted, the call rests on the fitted dose curve; in most records, active means well fitted curve in the direction sought with a large enough effect in the repeat runs; inconclusive means weak or mixed curves; inactive means no such curve, though single readings can be large; an effect the other way counts as inactive or inconclusive.
# How the values were obtained:
# [1] = qHTS assay for small molecule agonists of the p53 signaling pathway (AID 651631; calls by dose curve; further: nearly all actives have a fitted effect of over 15% in size; further: potency means the concentration at half of the fitted maximal effect)
# Procedure, shortened: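 Testing took place in human colorectal HCT-116 cells with stable p53RE-driven beta-lactamase. After 16 h of compound exposure at 37 °C, a FRET substrate was added and fluorescence recorded 2 h later.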
# [2] = qHTS assay for small molecule agonists of the p53 signaling pathway - cell viability (AID 651633; calls by dose curve; further: nearly all actives have a fitted effect of over 30% in size; further: potency means the concentration at half of the fitted maximal effect; on activity change, negative = cytotoxicity: series mostly up to about 83 µM)
# Procedure, shortened: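 p53RE-bla cells were treated with compound for 16 hours at 37 C. Cytotoxicity was then measured as CellTiter-Glo luminescence after 30 min at room temperature.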
# [3] = qHTS assay for small molecules that induce genotoxicity in human embryonic kidney cells expressing luciferase-tagged ATAD5 - cell viability (AID 651634; calls by dose curve; further: nearly all actives have a fitted effect of over 25% in size; further: potency means the concentration at half of the fitted maximal effect)
# Procedure, shortened: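 HEK293T cells expressing luciferase-tagged ATAD5 were exposed to compound or DMSO for 15.5 hr at 37C, 5% CO2. Viability was then read as live-cell protease activity by CellTiter-Fluor fluorescence after 30 min at 37C.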
# [4] = qHTS assay for small molecule disruptors of the mitochondrial membrane potential - cell viability (AID 720634; calls by dose curve; further: nearly all actives have a fitted effect of over 20% in size; further: potency means the concentration at half of the fitted maximal effect;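 on activity change, negative = cytotoxicity: human HepG2 liver cancer cells; series mostly up to about 83 µM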)
# Procedure, shortened: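 HepG2 cells seeded overnight at 37 C, then exposed to compound or DMSO for 1 hr at 37 C, 5% CO2. m-MPI dye added, then CellTiter-Glo for 30 min at room temperature; viability read as ATP luminescence.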
# [5] = qHTS assay for small molecule disruptors of the mitochondrial membrane potential (AID 720635); further: potency means the concentration at half of the fitted maximal effect
# Procedure, shortened: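 HepG2 cells exposed to compound 1 hr at 37C, then Mito-MPS dye 30 min. Ratio read of aggregate (540/590 nm) versus monomer (490/535 nm) fluorescence.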
# [6] = qHTS assay to test for compound auto fluorescence at 590 nm (red) in HepG2 cells (AID 720674)
# Procedure, shortened: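 HepG2 cells, 2,000 per well in MEM with 10% FBS, attached overnight at 37 C, then got 23 nL compound or DMSO. After 1 hr at 37 C, 5% CO2, red fluorescence was read at 540/590 nm against Rose Bengal sodium as reference.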
# [7] = qHTS assay to test for compound auto fluorescence at 535 nm (green) in HepG2 cells (AID 720675)
# [8] = qHTS assay to test for compound auto fluorescence at 460 nm (blue) in HEK293 cells (AID 720678)
# Procedure, shortened: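 HEK293, 2,000 cells/well, 10% dialyzed FBS; attach 4-5 hr 37C; pin compound or DMSO; o/n 37C/5% CO2; fluorescence 405/460 nm; triamterene-equivalent units.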
# [9] = qHTS assay to test for compound auto fluorescence at 590 nm (red) in HEK293 cells (AID 720679)
# Procedure, shortened: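 Intensity at 540nm excitation and 590nm emission is reported as Rose Bengal sodium-equivalent autofluorescence. Measurements followed overnight exposure (37C, 5% CO2) of HEK293 cells, 2,000 per well, to 23 nL compound.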
# [10] = qHTS assay for small molecules that induce genotoxicity in human embryonic kidney cells expressing luciferase-tagged ATAD5 (AID 651632); further: nearly all actives have a fitted effect of over 15% in size
# Procedure, shortened: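 HEK293T cells carrying a luciferase reporter tagged to ATAD5 were exposed to compound or DMSO vehicle for 16 hr at 37C, 5% CO2. Amplite was added, and after 30 min at room temperature luciferase activity was read as a marker of ATAD5 induction.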
structure (smiles),measurement,setting,value
COc1ccc(CN2CCNCC2)c(OC)c1OC,Potency,[1],inactive
same,Potency,[2],inactive
same,Potency,[3],inactive
same,Potency,[4],inactive
same,Potency,[5],inactive
same,"fluorescence, relative to Rose Bengal",[6],-0.414% [at 18.6 µM]
same,"fluorescence, % of fluorescein control",[7],0.0608% [at 18.6 µM]
same,"fluorescence, % of triamterene",[8],-0.103% [at 18.6 µM]
same,"fluorescence, % of fluorescent control",[9],0.0575% [at 18.6 µM]
C[C@H](N)C(=O)c1ccccc1,outcome,[10],inactive
same,Potency,[2],inactive
same,Potency,[3],inactive
same,Potency,[4],inactive
same,Potency,[5],inactive
same,outcome,[6],inactive
same,outcome,[7],inactive
same,outcome,[8],inactive
same,outcome,[9],inactive
ClC1=C(Cl)C2(Cl)C(CBr)CC1(Cl)C2(Cl)Cl (stereo unspecified),outcome,[10],inactive
same,Potency,[2],26.6 µM (active) and 61.1 µM (active)
same,Potency,[3],inactive
same,Potency,[4],inactive
same,Potency,[5],27.3 µM (active)
same,outcome,[6],inactive
same,outcome,[7],inactive
same,outcome,[9],inactive
COc1cc(CCN)cc(OC)c1OC,outcome,[10],inactive
same,Potency,[2],inactive
same,Potency,[3],inactive
same,Potency,[4],inactive
same,Potency,[5],inactive
same,outcome,[6],inactive
same,outcome,[7],inactive
same,outcome,[8],inactive
same,outcome,[9],inactive
Oc1ccc2c3c1O[C@H]1[C@@H](O)C=C[C@H]4[C@@H](C2)NCC[C@@]341,Potency,[1],inactive
same,Potency,[2],inactive
same,Potency,[3],inactive
same,outcome,[6],inactive
same,outcome,[7],inactive
same,outcome,[9],inactive
N#CC(Br)(Br)C(N)=O,Potency,[1],inactive
same,Potency,[2],inactive
same,Potency,[3],inactive
same,outcome,[6],inactive
same,outcome,[7],inactive
same,outcome,[8],inactive
same,outcome,[9],inactive
O=C(O)C(Br)(Br)Br,outcome,[10],inactive
same,Potency,[2],inactive
same,Potency,[3],inactive
same,Potency,[4],inactive
same,Potency,[5],inactive
same,outcome,[6],inactive
same,outcome,[7],inactive
same,outcome,[8],inactive
same,outcome,[9],inactive
CC(C)[C@]12CC(=O)[C@H](C)[C@H]1C2,outcome,[10],inactive
same,Potency,[2],inactive
same,Potency,[3],inactive
same,Potency,[4],inactive
same,Potency,[5],inactive
same,outcome,[6],inactive
same,outcome,[7],inactive
same,outcome,[8],inactive
same,outcome,[9],inactive
CCN[C@@H](C)Cc1cccc(C(F)(F)F)c1,outcome,[10],inactive
same,Potency,[2],inactive
same,Potency,[3],inactive
same,Potency,[4],inactive
same,Potency,[5],inactive
same,outcome,[6],inactive
same,outcome,[7],inactive
same,outcome,[8],inactive
same,outcome,[9],inactive
CCC1(c2ccccc2)CCC(=O)NC1=O (stereo unspecified),Potency,[1],inactive
same,Potency,[2],inactive
same,Potency,[3],inactive
same,Potency,[4],inactive
same,Potency,[5],inactive
same,outcome,[6],inactive
same,outcome,[7],inactive
same,outcome,[8],inactive
same,outcome,[9],inactive
C[C@H]1CCCC(=O)CCC/C=C/c2cc(O)cc(O)c2C(=O)O1,Potency,[1],9.33 µM (active) and 22.4 µM (active)
same,Potency,[2],inactive
same,Potency,[3],20.9 µM (active)
same,Potency,[4],11.7 µM (active) and 20 µM (active)
same,Potency,[5],2.34 µM (active) and 4.47 µM (active)
same,outcome,[6],inactive
same,outcome,[7],inactive
same,outcome,[9],inactive
Cc1ccc(Cl)c(O)c1,outcome,[10],inactive
same,Potency,[2],inactive
same,Potency,[3],inactive
same,Potency,[4],inactive
same,outcome,[6],inactive
same,outcome,[7],inactive
same,outcome,[8],inactive
same,outcome,[9],inactive
CC(C)(N)Cc1ccc(Cl)cc1,outcome,[10],inactive
same,Potency,[2],inactive
same,Potency,[3],inactive
same,Potency,[4],inactive
same,outcome,[6],inactive
same,outcome,[7],inactive
same,outcome,[8],inactive
same,outcome,[9],inactive
O=P(O)(O)c1ccccc1,outcome,[10],inactive
same,Potency,[2],inactive
same,Potency,[3],inactive
same,Potency,[4],inactive
same,Potency,[5],inactive
same,outcome,[6],inactive
same,outcome,[7],inactive
same,outcome,[8],inactive
same,outcome,[9],inactive
C=CC=O,Potency,[1],inactive
same,Potency,[2],inactive
same,Potency,[3],inactive
same,outcome,[6],inactive
same,outcome,[7],inactive
same,outcome,[8],inactive
same,outcome,[9],inactive
O=C1CC(=O)NC(=O)N1,Potency,[1],inactive
same,Potency,[2],inactive
same,Potency,[3],inactive
same,Potency,[4],inactive
same,outcome,[6],inactive
same,outcome,[7],inactive
same,outcome,[8],inactive
same,outcome,[9],inactive
C=CCCC#N,Potency,[1],inactive
same,Potency,[2],inactive
same,Potency,[3],inactive
same,Potency,[4],inactive
same,outcome,[6],inactive
same,outcome,[7],inactive
same,outcome,[8],inactive
same,outcome,[9],inactive
CC(C)c1ccc(O)cc1,Potency,[1],inactive
same,Potency,[2],inactive
same,Potency,[3],inactive
same,Potency,[4],inactive
same,outcome,[6],inactive
same,outcome,[7],inactive
same,outcome,[8],inactive
same,outcome,[9],inactive
CN(C)CCc1c[nH]c2cccc(OP(=O)(O)O)c12,outcome,[10],inactive
same,Potency,[2],inactive
same,Potency,[3],inactive
same,Potency,[4],inactive
same,Potency,[5],inactive
same,outcome,[6],inactive
same,outcome,[7],inactive
same,outcome,[8],inactive
same,outcome,[9],inactive
COc1cc(CC(C)N)cc(OC)c1OC (stereo unspecified),Potency,[1],inactive
same,Potency,[2],inactive
same,Potency,[3],inactive
same,Potency,[4],inactive
same,Potency,[5],inactive
same,outcome,[6],inactive
same,outcome,[7],inactive
same,outcome,[8],inactive
same,outcome,[9],inactive
Cc1cc(OC(=O)N(C)C)nn1C(=O)N(C)C,Potency,[1],inactive
same,Potency,[2],inactive
same,Potency,[3],inactive
same,Potency,[4],inactive
same,Potency,[5],inactive
same,outcome,[6],inactive
same,outcome,[7],inactive
same,outcome,[8],inactive
same,outcome,[9],inactive
CN=CNc1ccc(C)cc1C,outcome,[10],inactive
same,Potency,[2],inactive
same,Potency,[3],inactive
same,Potency,[4],inactive
same,outcome,[6],inactive
same,outcome,[7],inactive
same,outcome,[8],inactive
same,outcome,[9],inactive
c1ccc2c(c1)CCNC2,Potency,[1],inactive
same,Potency,[2],inactive
same,Potency,[3],inactive
same,Potency,[4],inactive
same,outcome,[6],inactive
same,outcome,[7],inactive
same,outcome,[9],inactive
CCOP(=S)(OCC)SCCl,outcome,[10],inactive
same,Potency,[2],inactive
same,Potency,[3],inactive
same,Potency,[4],inactive
same,Potency,[5],inactive
same,outcome,[6],inactive
same,outcome,[7],inactive
same,outcome,[8],inactive
same,outcome,[9],inactive
C[C@H](CN1CCOCC1)C(C(=O)N1CCCC1)(c1ccccc1)c1ccccc1,Potency,[1],inactive
same,Potency,[2],inactive
same,Potency,[3],inactive
same,Potency,[4],inactive
same,outcome,[6],inactive
same,outcome,[7],inactive
same,outcome,[8],inactive
same,outcome,[9],inactive
CCC1(c2ccccc2)C(=O)N(COC)C(=O)N(COC)C1=O,outcome,[10],inactive
same,Potency,[2],inactive
same,Potency,[3],inactive
same,Potency,[4],inactive
same,Potency,[5],inactive
same,outcome,[6],inactive
same,outcome,[7],inactive
same,outcome,[8],inactive
same,outcome,[9],inactive
CS(=O)(=O)c1ccc(C(=O)C2C(=O)CCCC2=O)c(Cl)c1COCC(F)(F)F,outcome,[10],inactive
same,Potency,[2],inactive
same,Potency,[3],inactive
same,Potency,[4],inactive
same,outcome,[6],inactive
same,outcome,[7],inactive
same,outcome,[8],inactive
same,outcome,[9],inactive
CCNc1nc(Cl)nc(NC(C)(C)C)n1,outcome,[10],inactive
same,Potency,[2],inactive
same,Potency,[3],inactive
same,Potency,[4],inactive
same,outcome,[6],inactive
same,outcome,[7],inactive
same,outcome,[8],inactive
same,outcome,[9],inactive
N#CN,outcome,[10],inactive
same,Potency,[2],inactive
same,Potency,[3],inactive
same,Potency,[4],inactive
same,Potency,[5],inactive
same,outcome,[6],inactive
same,outcome,[7],inactive
same,outcome,[8],inactive
same,outcome,[9],inactive
C[C@]12C=CC(=O)C=C1CC[C@@H]1[C@@H]2CC[C@@]2(C)[C@H]1CC[C@]2(C)O,outcome,[10],inactive
same,Potency,[2],inactive
same,Potency,[3],inactive
same,Potency,[4],inactive
same,Potency,[5],inactive
same,outcome,[6],inactive
same,outcome,[7],inactive
same,outcome,[8],inactive
same,outcome,[9],inactive
COc1cccc(C=O)c1,Potency,[1],inactive
same,Potency,[2],inactive
same,Potency,[3],inactive
same,Potency,[4],inactive
same,outcome,[6],inactive
same,outcome,[7],inactive
same,outcome,[8],inactive
same,outcome,[9],inactive
CCN(CC)C1CCCCC1,Potency,[1],inactive
same,Potency,[2],inactive
same,Potency,[3],inactive
same,Potency,[4],inactive
same,outcome,[6],inactive
same,outcome,[7],inactive
same,outcome,[8],inactive
same,outcome,[9],inactive
COC(=O)c1ccc(CBr)cc1,Potency,[1],inactive
same,Potency,[2],inactive
same,Potency,[3],inactive
same,Potency,[4],inactive
same,Potency,[5],inactive
same,outcome,[6],inactive
same,outcome,[7],inactive
same,outcome,[9],inactive
Brc1c(Br)c(Br)c(Br)c(Br)c1Br,activation,[1],-6.36% [at 8.3 µM]
same,"activity change, negative = cytotoxicity",[2],9.67% [at 8.08 µM]
same,"activity, negative = cytotoxicity",[3],13.6% [at 8.08 µM]
same,"activity change, negative = cytotoxicity",[4],4.11% [at 8.08 µM]
same,"fluorescence, relative to Rose Bengal",[6],0.167% [at 3.72 µM]
same,"fluorescence, % of fluorescein control",[7],0.0147% [at 3.72 µM]
same,"fluorescence, % of triamterene",[8],0.185% [at 3.72 µM]
same,"fluorescence, % of fluorescent control",[9],-0.438% [at 3.72 µM]
Cc1ccc(-c2nc3ccc(C)cn3c2CC(=O)N(C)C)cc1,Potency,[1],inactive
same,Potency,[2],inactive
same,Potency,[3],inactive
same,Potency,[5],inactive
same,outcome,[6],inactive
same,outcome,[7],inactive
same,outcome,[8],inactive
same,outcome,[9],inactive
Clc1ccc(C(Cl)(Cl)Cl)cn1,Potency,[1],inactive
same,Potency,[2],inactive
same,Potency,[3],inactive
same,Potency,[4],inactive
same,outcome,[6],inactive
same,outcome,[7],inactive
same,outcome,[8],inactive
same,outcome,[9],inactive
COC(=O)c1ccccc1CS(=O)(=O)NC(=O)Nc1nc(OC)cc(OC)n1,Potency,[1],inactive
same,Potency,[2],inactive
same,Potency,[3],inactive
same,Potency,[4],inactive
same,outcome,[6],inactive
same,outcome,[7],inactive
same,outcome,[8],inactive
same,outcome,[9],inactive
